# GluA2 TARP mod: modulators of AMPA receptor GluA2-stargazin complexes; O88602+P19491; HEK293 GluA2+stargazin, membrane potential dye (FDSS), glutamate EC50; hits were called plate by plate, in both directions; calls only at 30 µM; 40,000 compounds, 3.5% hits;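 active = any of four per-well response measures lying three or more SD from its plate-wide compound average, in either direction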
# GIRK2 activator: Activators of human GIRK2-containing channels; HEK293 GIRK2/NPY4 cells, thallium flux fluorescence; 34,000 tested, under 10 active; P48051; AID 1259324; activation (% efficacy), % for hits at 37.5 µM;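 active = primary screen hit, no activity in plain HEK293 cells, and in GIRK2-only cells above 5% efficacy rising with concentration; inactive = the rest, including fluorescent compounds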;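 also: efficacy is normalized control-subtracted fluorescence 15 s after thallium addition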
# Target sequence (P48051 whole entry, looked up): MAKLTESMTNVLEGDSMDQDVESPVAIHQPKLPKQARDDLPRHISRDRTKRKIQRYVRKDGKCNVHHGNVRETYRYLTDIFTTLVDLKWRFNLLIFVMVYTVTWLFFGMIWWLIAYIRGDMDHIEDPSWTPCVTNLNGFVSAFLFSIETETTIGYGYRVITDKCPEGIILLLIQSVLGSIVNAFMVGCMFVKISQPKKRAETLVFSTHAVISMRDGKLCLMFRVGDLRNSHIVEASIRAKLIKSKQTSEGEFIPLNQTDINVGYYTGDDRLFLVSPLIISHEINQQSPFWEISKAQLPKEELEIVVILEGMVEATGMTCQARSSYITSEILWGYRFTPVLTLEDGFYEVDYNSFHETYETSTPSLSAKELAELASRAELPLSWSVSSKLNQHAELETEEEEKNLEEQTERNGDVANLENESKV
# The depositor's hits bear a star; i = inactive; · = no result shown; + = active, no number. The entries come from a sample that favours hits as a whole.
SMILES,GluA2 TARP mod,GIRK2 activator
CC(C)(C)C(=O)N1CCc2ccc(NS(=O)(=O)c3ccc(F)c(Cl)c3)cc21,i,i
COC(=O)c1ccsc1NC(=O)CC1Nc2cc(C)c(C)cc2NC1=O (stereo not drawn),+,i
COC(=O)c1scc(-c2ccccc2)c1S(=O)(=O)N1CCN(Cc2ccccc2)CC1,+,·
COc1ccc2sc(N(CCCN3CCOCC3)C(=O)c3ccnn3C)nc2c1,·,i
CCCn1c(-c2ccc(OC)cc2)nc2c(c(=O)c3ccccc3n2C)c1=O,i,·
COc1ccc(-c2nnc(NC(=O)c3ccn(C)n3)o2)cc1OC,i,i
O=C(N(CCc1ccccc1)Cc1ccccn1)C12CC3CC(CC(C3)C1)C2,+,i
Cc1ccc2[nH]c3c(=O)n(CC(C)c4ccccc4)cnc3c2c1 (stereo not drawn),·,i
CC(O)(CNC(=O)C(=O)NC1CCCC1)c1ccccc1 (stereo not drawn),·,i
CC(=O)Nc1ccc(NC(=O)c2ccc(=O)n(Cc3ccccc3Cl)c2)cc1,i,i
CS(=O)(=O)N1CCCC(C(=O)N(Cc2ccccc2)Cc2ccccc2)C1 (stereo not drawn),i,i
O=C(NCCCCN1CCOC(c2ccccc2)C1)c1cccs1 (stereo not drawn),·,i
CS(=O)(=O)c1ccc2nc(NC(=O)c3ccc(=O)n(Cc4c(F)cccc4Cl)c3)sc2c1,i,i
COc1ccccc1NC(=O)Cn1c(=O)n(CCCCC(=O)NCC(C)C)c(=O)c2ccccc21,i,·
CS(=O)(=O)c1ccc2nc(NC(=O)c3ccc(=O)n(Cc4ccc(Cl)cc4)c3)sc2c1,+,i
CCC(=O)Nc1ccc(SCC(=O)NCc2cccs2)nn1,i,i
COc1ccc(CCS(=O)(=O)NCC(O)c2ccsc2)cc1 (stereo not drawn),i,i
Cc1ccc(S(=O)(=O)N(C)c2cc(S(=O)(=O)N(C)CCCC(=O)O)c(C)cc2C)cc1,i,·
Cc1cc(C)cc(NC(=O)C2CCN(c3nc4nc[nH]c(=O)c4s3)CC2)c1,i,i
CCOc1ccc(-n2nnnc2SC(C)C(=O)Nc2ccccc2C#N)cc1 (stereo not drawn),+,·
COc1ccc(-c2cc(=O)n(Cc3cccc(C(F)(F)F)c3)cn2)cc1,i,i
COCCNc1oc2c(c1-c1cccc(OC)c1OC)c(=O)oc1ccccc12,i,i
CCOc1cn(-c2ccc(F)cc2)nc1C(=O)NC1CCCCC1C (stereo not drawn),+,i
O=C(NCC#CCN1CCc2ccccc2C1)c1cc(-c2ccco2)on1,i,·
CCN(CC)S(=O)(=O)c1ccc(C(=O)Nc2nnc(-c3ccc(Br)s3)o2)cc1,+,i
SMILES,GluA2 TARP mod,GIRK2 activator
Nc1ccc2c3c(cccc13)C(=O)N(c1ccccc1)C2=O,+,·
COC1CCN(S(=O)(=O)c2ccc(OC(F)(F)F)cc2)CC1,i,i
Cc1n[nH]c(C)c1S(=O)(=O)N1CCN(c2ccc(-c3ccccn3)nn2)CC1,+,i
CCOc1cc(C(=O)Nc2nnc(-c3cc(C)n(C)n3)o2)cc(OCC)c1OCC,+,i
O=C(NCc1n[nH]c(=O)c2ccccc12)c1cccc(-n2cnnn2)c1,+,i
COc1ccc(C)c2sc(NC(=O)c3cc(C)no3)nc12,+,i
COc1ccccc1C(=O)N1CCOC(c2ccccc2)C1 (stereo not drawn),·,i
O=C(NCCCn1ncccc1=O)c1cc2ccccc2[nH]1,i,i
O=S(=O)(NCCc1ccsc1)C1CC1,i,i
COc1ccc(S(=O)(=O)CC(=O)Nc2nc(-c3cc(Cl)ccc3Cl)cs2)cc1,i,i
COC(=O)c1ccc2c(=O)n(CCC(=O)NCCCN3CCOCC3)c(=S)[nH]c2c1,+,i
CCOCCCNC(=O)C(=O)Nc1c2c(nn1-c1ccc(Cl)cc1)CSC2,i,i
CC1=NN(c2ccccc2)C(=O)C1C(=O)c1ccc(C)c(C)c1 (stereo not drawn),+,i
Cc1cc(=O)[nH]c2cc(NC(=O)c3cnn(-c4ccccc4)n3)ccc12,·,i
CCOc1ccc(-n2nnc3c(N4CCN(C(=O)c5cccc(OC)c5)CC4)ncnc32)cc1,i,·
CCc1nc(-n2nc(C)cc2N)c2c3c(sc2n1)CCC3,+,i
CCOc1ccc(OCCNC(=O)c2cc3cccc(OCC)c3oc2=O)cc1,i,i
COc1ccc(-c2ccc(S(=O)(=O)NCCc3ccccc3)cc2)cc1,i,i
COc1ccc(S(=O)(=O)NCC2CCN(C3CCCC3)CC2)cc1,i,i
COc1ccc(S(=O)(=O)c2cc3cc(F)cc(F)c3oc2=O)cc1,i,·
NS(=O)(=O)c1ccc(NS(=O)(=O)c2ccc(NC(=O)C3CCCCC3)cc2)cc1,i,i
COc1ccc(-c2c(C)nn3c(N4CCN(Cc5ccccc5)CC4)cc(C)nc23)cc1OC,+,i
Cc1ccc(-n2nnc(C(=O)N(C)C3CCS(=O)(=O)C3)c2C)cc1Cl (stereo not drawn),i,i
Cn1c(=O)c2c(nc(NCc3ccco3)n2Cc2ccc(Cl)cc2)n(C)c1=O,i,·
COc1ccc(-c2nnc3ccc(OCCNC(=O)Nc4ccc(Cl)cc4)nn23)cc1,i,i
SMILES,GluA2 TARP mod,GIRK2 activator
O=[N+]([O-])c1ccc(O)c(/C=C/c2ccc3cccc(O)c3n2)c1,i,·
CC(C)CCN1C(=O)C(C)(C)COc2ccc(NC(=O)c3cc(=O)c4ccccc4o3)cc21,+,i
Cn1c(=O)c2cc(C(=O)NCCC(c3ccccc3)c3ccccc3)sc2n(C)c1=O,i,i
COC(=O)c1ccccc1NC(=O)Cn1c(=O)c(CNc2ccccc2)cc2ccc(OC)cc21,i,i
COC(=O)c1ccc2c(=O)n(CCN3CCCCC3)c(=S)[nH]c2c1,i,i
O=C(CC12CC3CC(CC(C3)C1)C2)NCCS(=O)(=O)N1CCN(c2ccccn2)CC1,i,i
CC(C)c1nnc(C2CCN(S(=O)(=O)c3ccc4c(c3)CCCC4)CC2)o1,+,i
CSc1cccc2sc(N3CCN(C(=O)Nc4ccccc4C)CC3)nc12,i,i
Cc1nc(C)c(C(=O)N2CCN(c3ccc4nnc(-c5ccco5)n4n3)CC2)s1,i,i
Cc1ccc(-c2cc(C(F)F)n3ncc(C(=O)N4CCC(C)CC4)c3n2)cc1,+,·
Cc1cc(C)nc(NC(=O)c2ccc(C(=O)Nc3cc(C)cc(C)n3)cc2)c1,i,·
CC(=O)C(C)n1c(-c2ccccc2)cn2c3c(=O)n(C)c(=O)n(C)c3nc12 (stereo not drawn),i,i

# Bioassay records as filed in PubChem.
